According to PubChem BioAssay:
Calls of active or inactive are those of the source.

What was measured:
Albumin (Bos taurus) = Albumin (Bos taurus) (UniProt P02769); assay: bovine serum albumin binders on microarray, profiling panel, artefact control for SMM control protein annotation, biochemical, small-molecule microarray, Alexa647 label, 635/667 nm fluorescence (AID 1118); settings: BSA-A647 binding, fluorescence 635 nm, higher = more signal;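 further: score merges 667 nm emission intensity and signal-to-noise per printed compound spot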
[1] = small-molecule microarray binders of probe aXIP, primary screen, biochemical, NeuroSMM set, 635/667 nm fluorescence (AID 1119); settings: higher = more signal, called active from +8 up or from −8 down;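 further: probe is the protein aXip251-270 applied at 1 µg/mL to compound-printed slides; binding of probe to printed compounds measured as 667 nm fluorescence plus signal to noise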
[2] = small-molecule binders of probe aNOTCH3, primary screen, biochemical, small-molecule microarray, 635/667 nm fluorescence (AID 1120); settings: higher = more signal;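 further: probe is a biotin-tagged antibody raised against NOTCH3 rather than NOTCH3 protein; score merges spot fluorescence near 667 nm with spot signal to noise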
[3] = small-molecule binders of probe aNOTCH2, primary screen, biochemical, small-molecule microarray, 635/667 nm fluorescence (AID 1121); settings: higher = more signal;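 further: score merges feature fluorescence read at 667 nm with its signal to noise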
[4] = target: Carbonic anhydrase 2 (Homo sapiens) (UniProt P00918); assay: CAII small-molecule binders, profiling panel, biochemical, small-molecule microarray, Alexa647-labelled CAII (AID 1122); settings: CAII-A647 binding fluorescence, higher = more signal
[5] = COS7 lysate on small-molecule microarray, probe aHis, 635 nm (AID 1123); settings: COS7 cell lysate, fluorescence, higher = more signal;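 further: z-score combines 667nm fluorescence intensity with signal-to-noise per printed compound spot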
[6] = compound binding in COS7 lysate, probe aLAP1, primary screen, cell lysate, small-molecule microarray (AID 1124); settings: probe aLAP1, fluorescence, higher = more signal;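 further: lysate comes from COS7 cells expressing LAP1 and is applied at 0.3 µg/mL; score merges spot fluorescence near 667 nm with signal-to-noise over triplicate slides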
Sam68 (KHDRBS1) = assay: Sam68 small-molecule binders, primary screen, biochemical, small-molecule microarray, 635 nm fluorescence (AID 1125); settings: small-molecule microarray binding, higher = more signal;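 further: score merges 667 nm channel intensity with signal to noise over triplicate slides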
[7] = tested on: Chordin-like protein 2 (CHRDL2); assay: CHRDL2 small-molecule binders, primary screen, biochemical, small-molecule microarray, 635 nm fluorescence (AID 1126); settings: small-molecule microarray binding, fluorescence 635 nm; higher = more signal;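 further: printed compound slides probed with Chrdl2 protein at 4 µg/mL for 1 h at 4 C; score merges 667 nm emission intensity with signal to noise over three replicate slides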
[8] = target: Concanavalin-A (Canavalia ensiformis) (UniProt P02866); assay: ConA small-molecule binders, primary screen, artefact control for SMM control protein annotation, biochemical, small-molecule microarray, Alexa647 label, 635 nm (AID 1127); settings: ConA-A647 binding fluorescence, higher = more signal;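 further: z combines 667 nm emission intensity with signal-to-noise across three replicate slides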
[9] = anti-His antibody binders, primary screen, artefact control for SMM control protein annotation, biochemical, small-molecule microarray, 635 nm fluorescence (AID 1128); settings: anti-His Alexa647 antibody binding, higher = more signal;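 further: score merges feature fluorescence with signal-to-noise for each printed compound spot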
[10] = tested on: Human papillomavirus type 1a E7 protein (residues 1-88); assay: HPV1a E7 small-molecule binders, primary screen, biochemical, small-molecule microarray, residues 1-88, 635 nm (AID 1129); settings: small-molecule microarray binding, fluorescence 635 nm; higher = more signal
[11] = target: Focal adhesion kinase 1 (Homo sapiens) (UniProt Q05397); assay: small-molecule microarray binders of FAK, primary screen, biochemical, 635/667 nm fluorescence, BSA, DTT (AID 1130); settings: PTK2 binding, 635 nm fluorescence, higher = more signal;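 further: composite of spot emission at 667 nm and signal to noise over triplicate slides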
[12] = tested on: Fibrinogen (Alexa647-labelled); assay: fibrinogen binders on compound microarrays, profiling panel, artefact control for SMM control-protein annotation, biochemical, small-molecule microarray, 635/667 nm fluorescence (AID 1131); settings: fibrinogen-A647 binding fluorescence, higher = more signal;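 further: z-score merges 667 nm fluorescence with per-spot signal-to-noise over triplicate slides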
[13] = target: Follistatin (Homo sapiens) (UniProt P19883); assay: follistatin binders on small-molecule microarrays, primary screen, biochemical, small-molecule microarray, 635/667 nm fluorescence (AID 1132); settings: FST binding, 635 nm fluorescence, higher = more signal
[14] = target: Fibroblast growth factor 2 (Homo sapiens) (UniProt P09038); assay: FGF2 binders on small-molecule microarrays, primary screen, biochemical, small-molecule microarray, 635/667 nm fluorescence (AID 1133); settings: small-molecule microarray binding, FGF2, fluorescence 635/667; higher = more signal
[15] = mitochondrial membrane potential change in A549 cells, profiling panel, cell-based, JC-1 fluorescence, basal, 24 h, 100 nL (AID 1138); settings: higher = more signal;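 further: A549 lung adenocarcinoma cells under basal conditions with no added stimulus; test concentration not given here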
Lefty1 = Lefty1 binders on small-molecule microarrays, primary screen, biochemical, small-molecule microarray, 635/667 nm fluorescence (AID 1139); settings: small-molecule microarray binding, fluorescence 635/667; higher = more signal
[16] = tested on: wheat germ agglutinin (Triticum aestivum), Alexa647-labelled; assay: wheat germ agglutinin binders on compound microarrays, profiling panel, artefact control for SMM control-protein annotation, biochemical, small-molecule microarray, 635/667 nm fluorescence (AID 1140); settings: WGA-A647 binding, 635 nm fluorescence, higher = more signal;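 further: score merges 667 nm feature emission with signal to noise over triplicate slides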
[17] = target: Luciferin 4-monooxygenase (Photinus pyralis) (UniProt P08659); assay: firefly luciferase enzyme inhibitors, primary screen, biochemical, luminescence, purified enzyme, 2006 set (AID 1141); settings: SteadyGlo luminescence, 30 min, higher = more signal, called active from +8 up or from −8 down;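 further: cell-free assay with purified firefly luciferase at 100 ng per well in PBS; test concentration not given here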
Sequence of Luciferin 4-monooxygenase (Photinus pyralis) (P08659 whole entry, looked up): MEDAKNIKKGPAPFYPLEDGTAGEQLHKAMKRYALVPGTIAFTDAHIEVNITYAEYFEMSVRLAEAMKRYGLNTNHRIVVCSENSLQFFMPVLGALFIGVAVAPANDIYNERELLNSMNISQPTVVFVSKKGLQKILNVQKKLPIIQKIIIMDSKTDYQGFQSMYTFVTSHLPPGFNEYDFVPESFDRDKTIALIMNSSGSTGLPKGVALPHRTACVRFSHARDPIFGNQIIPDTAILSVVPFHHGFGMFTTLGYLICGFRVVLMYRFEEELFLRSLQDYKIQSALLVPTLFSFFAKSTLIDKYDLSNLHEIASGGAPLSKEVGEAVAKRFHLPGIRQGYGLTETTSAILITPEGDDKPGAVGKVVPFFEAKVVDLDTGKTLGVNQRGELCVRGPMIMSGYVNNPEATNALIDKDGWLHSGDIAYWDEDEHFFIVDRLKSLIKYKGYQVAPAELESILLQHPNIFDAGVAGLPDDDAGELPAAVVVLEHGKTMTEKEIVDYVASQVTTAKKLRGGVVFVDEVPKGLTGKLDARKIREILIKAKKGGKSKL

Sequence of Albumin (Bos taurus) (P02769 whole entry, looked up): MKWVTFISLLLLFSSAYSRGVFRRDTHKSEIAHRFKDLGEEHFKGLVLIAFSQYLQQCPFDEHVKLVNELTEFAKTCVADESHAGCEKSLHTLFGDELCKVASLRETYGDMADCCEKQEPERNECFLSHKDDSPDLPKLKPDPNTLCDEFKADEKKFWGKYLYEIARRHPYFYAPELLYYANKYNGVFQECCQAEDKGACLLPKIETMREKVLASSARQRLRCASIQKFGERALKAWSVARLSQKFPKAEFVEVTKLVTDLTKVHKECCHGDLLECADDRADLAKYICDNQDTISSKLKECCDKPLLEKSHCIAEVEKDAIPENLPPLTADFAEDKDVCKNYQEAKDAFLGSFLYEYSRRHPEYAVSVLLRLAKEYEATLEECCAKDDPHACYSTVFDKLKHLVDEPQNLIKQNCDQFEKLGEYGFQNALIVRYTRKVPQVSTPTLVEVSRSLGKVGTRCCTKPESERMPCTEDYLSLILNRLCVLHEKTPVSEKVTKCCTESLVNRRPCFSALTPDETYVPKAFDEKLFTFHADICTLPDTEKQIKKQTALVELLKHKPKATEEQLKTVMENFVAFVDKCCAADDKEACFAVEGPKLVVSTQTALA
Sequence of Concanavalin-A (Canavalia ensiformis) (P02866 whole entry, looked up): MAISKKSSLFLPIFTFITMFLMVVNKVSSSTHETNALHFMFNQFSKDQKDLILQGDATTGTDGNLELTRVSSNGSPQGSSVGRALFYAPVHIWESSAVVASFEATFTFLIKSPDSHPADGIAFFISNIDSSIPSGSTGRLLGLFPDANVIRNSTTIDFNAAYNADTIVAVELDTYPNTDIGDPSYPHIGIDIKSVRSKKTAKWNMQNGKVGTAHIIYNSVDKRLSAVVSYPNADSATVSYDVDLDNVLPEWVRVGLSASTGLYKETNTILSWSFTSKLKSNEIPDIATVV
Sequence of Follistatin (Homo sapiens) (P19883 whole entry, looked up): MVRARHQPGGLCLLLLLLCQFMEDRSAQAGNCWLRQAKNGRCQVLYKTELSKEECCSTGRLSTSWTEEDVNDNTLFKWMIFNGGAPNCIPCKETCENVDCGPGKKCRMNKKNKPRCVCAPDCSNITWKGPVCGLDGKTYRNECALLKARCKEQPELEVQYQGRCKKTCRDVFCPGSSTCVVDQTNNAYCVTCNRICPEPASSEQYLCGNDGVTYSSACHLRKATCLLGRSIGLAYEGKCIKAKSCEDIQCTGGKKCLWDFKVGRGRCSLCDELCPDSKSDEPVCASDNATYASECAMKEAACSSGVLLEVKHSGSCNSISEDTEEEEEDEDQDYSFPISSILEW
Sequence of Fibroblast growth factor 2 (Homo sapiens) (P09038 whole entry, looked up): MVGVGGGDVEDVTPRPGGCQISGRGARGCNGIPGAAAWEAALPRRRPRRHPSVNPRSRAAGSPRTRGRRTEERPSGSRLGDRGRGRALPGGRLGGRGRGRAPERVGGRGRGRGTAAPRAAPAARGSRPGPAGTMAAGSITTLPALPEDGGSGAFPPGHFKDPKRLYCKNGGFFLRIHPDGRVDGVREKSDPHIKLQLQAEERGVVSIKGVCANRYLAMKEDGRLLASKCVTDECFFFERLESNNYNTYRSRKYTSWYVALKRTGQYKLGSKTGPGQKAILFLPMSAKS
Sequence of Focal adhesion kinase 1 (Homo sapiens) (Q05397 whole entry, looked up): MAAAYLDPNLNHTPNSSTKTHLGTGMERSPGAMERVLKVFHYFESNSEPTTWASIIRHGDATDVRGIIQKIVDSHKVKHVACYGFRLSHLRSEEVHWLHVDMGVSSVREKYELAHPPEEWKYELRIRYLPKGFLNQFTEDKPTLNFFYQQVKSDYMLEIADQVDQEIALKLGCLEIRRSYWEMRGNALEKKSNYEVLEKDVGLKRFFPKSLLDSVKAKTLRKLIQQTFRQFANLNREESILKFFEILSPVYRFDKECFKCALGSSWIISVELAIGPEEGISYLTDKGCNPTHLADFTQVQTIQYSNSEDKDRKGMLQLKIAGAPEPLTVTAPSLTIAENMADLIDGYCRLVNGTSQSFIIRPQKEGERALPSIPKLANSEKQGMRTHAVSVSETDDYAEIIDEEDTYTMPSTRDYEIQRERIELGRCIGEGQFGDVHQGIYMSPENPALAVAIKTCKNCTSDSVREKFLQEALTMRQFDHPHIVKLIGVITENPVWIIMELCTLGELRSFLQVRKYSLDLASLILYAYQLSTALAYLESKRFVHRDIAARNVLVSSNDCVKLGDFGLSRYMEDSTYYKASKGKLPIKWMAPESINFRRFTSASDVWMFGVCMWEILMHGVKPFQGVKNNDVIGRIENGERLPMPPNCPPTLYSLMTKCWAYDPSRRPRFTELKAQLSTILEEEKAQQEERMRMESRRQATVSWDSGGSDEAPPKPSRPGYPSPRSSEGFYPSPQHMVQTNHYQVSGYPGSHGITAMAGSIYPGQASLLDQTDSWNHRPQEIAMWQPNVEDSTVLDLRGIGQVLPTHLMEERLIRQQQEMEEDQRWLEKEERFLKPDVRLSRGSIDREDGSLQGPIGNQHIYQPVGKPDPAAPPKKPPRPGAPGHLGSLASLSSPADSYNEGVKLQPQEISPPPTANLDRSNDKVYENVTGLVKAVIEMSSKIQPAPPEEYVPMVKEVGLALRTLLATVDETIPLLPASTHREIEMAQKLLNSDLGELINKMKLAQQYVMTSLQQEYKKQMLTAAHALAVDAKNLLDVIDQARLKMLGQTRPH

SMILES	composite z-score (Albumin (Bos taurus))	composite Z-score [1]	composite z-score [2]	composite z-score [3]	composite z-score [4]	composite z-score [5]	composite z-score [6]	composite z-score (Sam68 (KHDRBS1))	composite z-score [7]	composite z-score [8]	composite z-score [9]	composite z-score [10]	composite z-score [11]	composite z-score [12]	composite z-score [13]	composite z-score [14]	z-score [15]	composite z-score (Lefty1)	composite z-score [16]	z-score [17]
O=C1O[C@@H](c2ccccc2)[C@@H](c2ccccc2)N2[C@@H](c3ccccc3OCCO)[C@]3(C(=O)Nc4ccccc43)[C@@H](C(=O)Nc3nc4ccccc4s3)[C@H]12	0.827	0.703 (inactive)	1.38	-0.181	0.619	2.89	0.485	1.25	-0.111	1.16	0.858	1.23	0.467	0.865	0.778	0.188	-2	1.62	1.17	-0.237 (inactive)
CC(C)N1C(=O)c2ccccc2[C@](C)(C(=O)NCCN2CCOCC2)[C@@H]1c1ccc(CO)cc1	0.406	-0.523 (inactive)	-0.0697	-0.195	0.766	2.48	0.385	0.359	-1.12	-0.0721	-0.293	-0.0941	0.356	-0.726	0.897	-0.574	-0.662	-0.117	-0.489	-0.265 (inactive)
[N-]=[N+]=Nc1ccccc1[C@@H]1OC(c2ccc(OCCCO)cc2)=N[C@]1(Cc1ccccc1)C(=O)N1CCOCC1	0.309	-0.174 (inactive)	0.619	0.0117	0.312	2.23	0.115	1.31	0.0383	1.09	2.31	1.19	0.142	0.862	1.26	0.749	1.53	0.0367	0.923	-5.98 (inactive)
COCC(=C=CC[C@@H](O)c1cccc(OCCO)c1)C[C@@H](O)c1ccccn1	0.254	0.745 (inactive)	0.0979	-0.14	0.744	0.486	1.73	0.338	0.188	0.218	-0.252	0.467	-0.32	0.263	0.868	0.392	1.53	1.24	0.0688	-1.16 (inactive)
CN1C(=O)C2C=CC(C(O)C#Cc3ccccc3)N(N3CCCCC3)C2C1=O (stereo not given)	0.268	1.04 (inactive)	1.15	0.519	0.798	0.19	1.3	-0.156	0.111	0.82	2.14	0.392	-0.381	0.933	0.718	0.756	0.534	-0.418	1.3	-1.69 (inactive)
